Among the data in the supplement of paper PMC6555819 are PBM binding z-score values, retold here.

The subject of the test is LXRb:RXRa (NR concentration 270 nM, RXRa partner concentration 90 nM). The test is described as follows: PBM binding z-score (relative to random genomic background probes); higher = stronger binding; sequences stand for … in GC…GCGATTGACAGCGTAGAATGAAGG
The gist of the method:
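Custom Agilent 4×180K protein-binding microarrays carried double-stranded probes. Their 34-nt variable regions held direct-repeat seeds, single-nucleotide variants, half-site ablations and random human genomic background sequences. Arrays were incubated 1 h with ligand-free nuclear receptor dimers in PBS pH 7.4, 2% milk, 0.02% Triton X-100, 1 mM DTT, 0.2 mg/mL BSA and 0.4 mg/ml salmon testes DNA. Antibodies against each partner (one per run) detected binding, and scanned fluorescence was regression-normalized. Binding z-scores use random background probes as reference.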
The sequence CTACCAAGGTGGACAAGGTCGTTGATTACTATTC gave a PBM binding z-score of 0.805.

Consider AGAGTGAGGTTAAGATCAGGGAAACAGAATACAT, for which the PBM binding z-score worked out at 2.44. As for CCAGACAGGTGAAAGGGAACTCAGTCTGGTACGC, the figure is -0.0234; as for CGAACTAGGTCATGGACAGTGAATCTCCGCACGC, 1.46. CGACCTAGGTCATCCAGGACAGTGAATACATTGA returned a PBM binding z-score of 2.78. In the case of TAGCCTAGGTCATGCGGGCCACTATAGTGTCGGC it was 1.86; in that of ACTAGCAGGCCCAGTTTGGGTCACTCAAACAAAG, 0.4; in that of TAGCCTAGGTCATTCAGGTGCCAGTATAGAAAGC, 2.77. Sequence ATCCCTAGGTAAAGATAGTTCAGTGAATGCAAAT yielded a PBM binding z-score of 0.881. As to CAAACTAGGGCACCGGAAGGTCAAAGTCCGCATG, the PBM binding z-score came out at 3.1. As for CCCCGGAGGACAACAGGAGGTCAGAGCTGCCAGA, the figure is 1.75; as for CAAACTAGGTCAAGAGGGCAAAGTCCGCTTCCCG, 2.47; as for ATCCAAAGGTCGACGAGGTGAGTATACACCGTTT, 3.13.

TATACAGGGTCAAACGCCAGAGTACGAATGTCGA displayed a PBM binding z-score of 5.2. In the case of ACTAGCAGGCCAAGTCTGGGTCACTCAAACAAAG it was 0.796; in that of GCAGACAGGTGAAACGCAGGTGACTCAGGGTGGC, -0.401; in that of ATCTGTAGGTAACCAAGTTCAGTGAATGCCGAAC, 0.549. As for CTTACTGGGCCATTCAGAGGTCATTGATCATATG, the figure is 4.11; as for ATACCAAGGTGATCGTGAGGTCGTTCATACTAAC, 1.4. The sequence TAGCCTAGGTCATTCAGTGGCCAGTATAGAAAGC returned a PBM binding z-score of 2.39. In turn, AGTCAAAGTTCCCTAGGTAACGTAAGATTCAGCT registered a PBM binding z-score of -0.4.

TCTTGTAGATCAAGCAGGTGAAGAAAGCCTGAGT gave a PBM binding z-score of -0.145. In the case of CCTAGTTGGTCAAAGTCACACACGCTATAGGTAC it was 0.625.

For the sequence CCTAGTTGGTCGAGGTCACACACGCTATAGGTAC, the PBM binding z-score amounted to 3.65. With GATACAGGGTCAAGGCCAGAGTTCGCGTATTGAT, the PBM binding z-score amounted to 3.72. The sequence CCAACTAGGTCAAGGACAGTGAATCTCCGCACGC came in with a PBM binding z-score of 1.47. For the sequence TCTTGTAGATCAGCATGTTAAGAAAGCTGGCCAA, the PBM binding z-score was 0.0271. As for ACTTACGGGTCAACGAGGTTATAGCGCGCGTATA, the figure is 4.5; as for CGTCCAAGGTCAAAGATCAGTGAAGAGATGACGG, 4.2. As to CCTTACGGGTCGAGGTTATAGCACGGGTGGTACG, the PBM binding z-score was 0.916. Sequence GCTGACAGGTGAAACGCAGGTAACTCAGGGTGGC gave a PBM binding z-score of -0.392. Regarding CCTACTGGTCCACGAAAGGTCATTGATTCAGTGA, the PBM binding z-score is 4.6. As for CCAACTGGGGCAAGGTTACCATAACGCACAGCCA, the figure is 0.872. In the case of GCTGCTAGGTCAGGTTGGTCACCTAACGGGTACG it was 0.43. In turn, CCGACTGGGGCAAAGGGTACCATACTCAGTACGA came in with a PBM binding z-score of 0.194. In the case of ATCTCTAGGTAAGACTAAGTTCAGTGAAGAACGC it was 0.595; in that of TCTATTAGTTTATTAGGGCAACCGAAACAGCGGA, 1.25; in that of CCTTACGGGCCACTCCAGGTTATAGCATCGGAGT, -0.116.

In the case of TCTTGTAGATCAAGCACGTTAAGAAAGCCTGAGT, the PBM binding z-score worked out at 0.106.
